This note sets out measurements from the supplement of paper PMC7156485.
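Note: TDF denotes transformed human dermal fibroblasts of mesenchymal origin.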

The test system of the test is TDF. In words: cell number relative to DMSO (% of DMSO); higher = more cells (less growth inhibition / toxicity). The settings on record: concentration: 10 µM; 24 h. The method in brief: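 After 24 h at 37 °C with compounds at 10 µM, in triplicate, HCC1569 and TDF cells were fixed with 3.7% formaldehyde. Immunostaining used a rabbit anti-H1.0 antibody and an AlexaFluor 647 secondary, with DAPI, and six fields per well were imaged at ×10. H1.0 nuclear intensity or cell number is presented as percent of the plate control, from the median of replicates, with HCC1569 values smoothed for positional effects.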
Consider `O=C(O)c1ccccc1Nc1cccc(OCc2ccc3ccccc3n2)c1`, for which the cell number stood at 97.2.
Under `C#CC1(O)CCC2C3CCC4=CC(=O)CCC4C3CCC21CC` (configuration not stated) [Levonorgestrel] stands 91.5; under `CC1=C2C(=COC(C)C2C)C(=O)C(C(=O)O)=C1O` (configuration not stated) [Citrinin], 102.
Turning to `Br.CN1CCc2cc(O)c(O)cc2C(c2ccccc2)C1` (configuration not stated), the cell number turned out to be 98.2.
Next, `O=C([O-])CCC(NC(=O)c1ccccc1C(=O)[O-])C(=O)[O-].[Na+].[Na+].[Na+]` [Phthalamoyl-L-glutamic acid trisodium]: 103; `O=C1CCc2cc(OCCCCc3nnnn3C3CCCCC3)ccc2N1` [Cilostazol]: 109; `CN(C)CCOC(C)(c1ccccc1)c1ccccn1.O=C(O)CCC(=O)O` (configuration not stated) [Doxylamine succinate]: 101.
Under `COc1ccc(CCN(C)CCc2ccc(OC)c(OC)c2)cc1OC.Cl` [YS-035 hydrochloride] stands 108; under `CCCN(CCC)CC1CCCCN1CCNC(=O)N1c2ccccc2C(=O)Nc2cccnc21` (configuration not stated), 112.
In turn, `CCN(CC)C(C)C(=O)N1c2ccccc2Sc2ccccc21.Cl` (stereo not drawn) [10-(alpha-Diethylaminopropionyl)-phenothiazine hydrochloride] displayed a cell number of 99.
Next, `CCN(CC)C(=O)C(C#N)=Cc1cc(O)c(O)c([N+](=O)[O-])c1` [Entacapone]: 92; `CC(=O)OC1(C(C)=O)CCC2C3C=C(Cl)C4=CC(=O)C5CC5C4(C)C3CCC21C` (configuration not stated) [Cyproterone acetate]: 99.8.
